POLB inh – inhibitors of human DNA polymerase beta | Pol beta primer extension/strand displacement, fluorescence kinetic | Potency, µM (doses to about 114 µM), actives largely listed as inhibitors | 340,000 tested, 1.3% active | P06746
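Enzyme-only controls used 10 nM Pol beta; buffer lacking enzyme served as negative control. Compound preincubated 15 min, then 50 nM substrate added; 0 and 10 min reads at room temperature.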
Pol eta inh – inhibitors of human DNA polymerase eta. AID 588591. Q9Y253. Potency, µM (highest dose often 114 µM), actives largely listed as inhibitors. 390,000 tested, 1.2% active. recombinant Pol eta, fluorescent DNA replication assay
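Fluorescent replication assay: 50 nM final substrate added after a 15 min room-temperature compound preincubation with 10 nM enzyme. Signal taken at 0 min and again at 10 min.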
POLK inh – DNA polymerase kappa (human) inhibition; Q9UBT6; purified Pol kappa, fluorescent DNA synthesis assay, 10 min; Potency, µM (doses to about 107 µM), actives largely listed as inhibitors; 400,000 tested, 0.53% active; AID 588579
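Pol kappa 10 nM + cpd, 15 min RT; start w/ substrate 50 nM final; fluorescence kinetic read, 0 and 10 min. Neg ctrl: buffer, no enzyme.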
L3MBTL1 block – inhibitors of human L3MBTL1; Q9Y468; AlphaScreen L3MBTL1–H3K9me1 peptide binding; Potency, µM (highest dose often 57.1 µM), hits mostly inhibitors; 230,000 tested, 0.66% active; note: nearly all actives have a fitted effect of over 60% in size
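L3MBTL1 (50 nM) pre-complexed 30 min with biotinylated H3(1-15)K9me1 peptide (75 nM), then compounds added for 30 min at room temperature; AlphaScreen streptavidin donor/nickel chelate acceptor beads (10 ug/mL final) read after 30 min dark incubation.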
POLI inh – blocks human DNA polymerase iota activity | Q9UNA4 | Pol iota fluorescent replication assay, 10 min | Potency, µM (doses to about 115 µM), usual class: inhibitors | 390,000 tested, 1% active | AID 588590
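Fluorescent replication assay read twice, at 0 min and 10 min after adding 50 nM (final) substrate. Enzyme (10 nM) and compounds were first incubated 15 min at room temperature; enzyme-free buffer wells were negative controls.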
WRN inhibitor – inhibitors of human WRN helicase. AID 651768. Q14191. WRN helicase unwinding, fluorescent forked duplex, kinetic. 360,000 tested, 0.46% active. Potency, µM (doses to about 114 µM), hits mostly inhibitors; note: nearly all actives have a fitted effect of over 55% in size
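Fluorescence dequenching readout, ex 525 nm/em 598 nm, kinetic mode: forked duplex DNA (100 nM final) with adjacent fluorophore and quencher unwound by WRN (20 nM final) with 2 mM ATP. Compound preincubation 15 min, room temperature.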
A number is an active result; [ ] = dose if it differs, or a comment. The list is not random: actives were taken first. Their share in the collection is about 2.5%. Calls come from the whole dose curve; as a rule, active = well fitted curve in the direction sought with a large enough effect; inconclusive = small, poorly fitted or top-dose-only effect, or another doubt; inactive = no such curve, though single readings can be large; an effect the other way counts as inactive or inconclusive.

COc1cccc(N2CCN(C(=O)c3ccc4nc[nH]c4c3)CC2)c1 was read as POLB inh inactive, Pol eta inh 89.1µM, POLK inh inactive, POLI inh inconclusive and WRN inhibitor inactive[11.6 µM].
CC1CCCC(C)N1C(=O)COC(=O)c1ccccc1O (stereo not drawn) was read as Pol eta inh inactive, POLK inh inactive, L3MBTL1 block inactive, POLI inh inactive and WRN inhibitor inactive.
For Cc1cc(O)c2c(c1O)C(=O)[C@]13C(=C2O)C(=O)[C@@H]2[C@@H](O)[C@H]1[C@@H]1[C@H](O)[C@H]3C(=O)C3=C(O)c4c(O)cc(C)c(O)c4C(=O)[C@]312 the results were Pol eta inh 5.6µM, POLK inh 3.5µM, L3MBTL1 block 4.5µM, POLI inh 3.2µM and WRN inhibitor 56µM.
Screening Cc1cc(O)c(C=O)c2c1C(=O)Oc1c(COC(=O)/C=C/C(=O)O)c(O)c(C(=O)O)c(C)c1O2 returned POLK inh 3.5µM.
CC1OC(OC2C(Oc3c(-c4ccc(O)cc4)oc4cc(O)cc(O)c4c3=O)OC(COC3O[C@@H](C)[C@H](O)[C@@H](O)C3O)C(O)C2O)C(O)C(O)C1O (stereo partly drawn) was read as Pol eta inh inactive, POLK inh inactive, L3MBTL1 block inactive, POLI inh inactive and WRN inhibitor inactive.
Screening COc1ccc(N2CCN(C(=O)C34CCC(C)(C(=O)C3)C4(C)C)CC2)cc1 (stereo not drawn) returned POLB inh inactive, Pol eta inh inactive, POLK inh inactive, POLI inh inactive and WRN inhibitor inactive.
Cc1ccc(O)c(C(=O)c2cc(C#N)c(=O)n(-c3nccs3)c2)c1 was read as POLB inh 25µM, Pol eta inh 40µM, POLK inh inactive, L3MBTL1 block inactive, POLI inh inconclusive and WRN inhibitor inactive.
For COc1cc(/C=C/C(=O)c2c(O)ccc3c(C)cc(=O)oc23)ccc1O the results were POLB inh inactive, Pol eta inh inconclusive, POLK inh inactive, POLI inh 13µM and WRN inhibitor inactive.
For CC(C)CC(C(=O)NC1CCCCC1)N(Cc1ccccc1)C(=O)c1snc(C(N)=O)c1N (stereo not drawn) the results were POLB inh inactive, Pol eta inh inactive, POLK inh inactive, POLI inh inactive and WRN inhibitor inactive.
`Cc1ccc(NC(=O)COC(=O)/C=C/c2ccc(Br)o2)cc1S(=O)(=O)N(C)C` gave POLB inh inactive, Pol eta inh inactive, POLK inh inconclusive, L3MBTL1 block inactive, POLI inh 44.7µM and WRN inhibitor inactive[11.6 µM].
O=C(NCCCn1ccnc1)c1cc(C(=O)C2CCCCC2)c[nH]1 was read as POLB inh inactive, Pol eta inh inactive, POLK inh inactive, L3MBTL1 block inactive, POLI inh inactive and WRN inhibitor inactive.
Screening CC1CCN(C(=O)CCNS(=O)(=O)c2ccc3c(c2)oc(=O)n3C)CC1 returned POLB inh inactive, Pol eta inh inactive, POLK inh inactive, POLI inh inactive and WRN inhibitor inactive.
For O/N=C1\CCC\C1=C/c1ccco1 the results were POLB inh inactive, Pol eta inh inactive, POLK inh inconclusive, L3MBTL1 block inactive, POLI inh inconclusive and WRN inhibitor inactive.
`CC(=O)Nc1cccc(/C(C)=N/Nc2ccc(S(=O)(=O)Nc3ccccc3C(=O)O)cc2[N+](=O)[O-])c1` gave Pol eta inh 22µM, POLK inh inactive, POLI inh inconclusive and WRN inhibitor inconclusive.
COc1ccc(Br)cc1C1Nc2cccc3cccc(c23)N1 was read as POLB inh 79.4µM, Pol eta inh inactive, POLK inh inactive, L3MBTL1 block inactive[2.29 µM], POLI inh inactive and WRN inhibitor inactive.
For CCOc1cc(C2CC(=O)N3CN(C4CCCCC4)CSC3=C2C#N)ccc1O (stereo not drawn) the results were POLB inh inactive, Pol eta inh inactive, POLK inh inactive, L3MBTL1 block inactive, POLI inh 35.5µM and WRN inhibitor inactive.
O=C(O)/C=C\C(=O)Nc1ccc(N2CCN(c3ccc(Cl)cc3)CC2)cc1 was read as POLB inh inactive, Pol eta inh inactive, POLK inh inactive, L3MBTL1 block inconclusive, POLI inh inactive and WRN inhibitor inactive.
`CC(=O)N1CCc2cc(CNC(=O)Nc3cc(Cl)ccc3C)ccc21` gave POLB inh 28.2µM, Pol eta inh inactive, POLK inh inactive and POLI inh inactive.
Cc1csc(NC(=O)CSCC(=O)O)c1-c1nc2ccccc2s1 was read as POLB inh inactive, Pol eta inh 89.1µM, POLK inh inactive, L3MBTL1 block inactive, POLI inh inconclusive and WRN inhibitor inactive[11.6 µM].
CCOC(=O)c1c(/N=C/c2ccc(OC)cc2O)sc2c1CCN(C)C2 was read as POLB inh inactive, Pol eta inh inconclusive, POLK inh inconclusive, L3MBTL1 block 25.1µM, POLI inh inconclusive and WRN inhibitor inactive.

Source: PubChem (National Center for Advancing Translational Sciences (NCATS))
